Rv3671c inh: inhibits the M. tuberculosis serine protease Rv3671c; P9WHR9; inhibition, % at 5.96 µM; 320,000 compounds, 0.048% hits; AID 2606; in the data active = inhibition above about 38%;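 note: extracellular domain of Rv3671c used as enzyme; 0% = enzyme with DMSO and 100% = no enzyme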
SSB-PriA inh: K. pneumoniae PriA-SSBct interaction inhibition; AlphaScreen SSBct-PriA binding, biotinylated peptide; inhibition, % at 33 µM; 430,000 compounds, 0.6% hits; in the data active = inhibition mostly above about 37%, no sharp cut-off; inactive = mostly below about 20%;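 note: plate controls were negative control peptide for no effect and reference peptide for full effect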
FBA Mtb inh: Mtb fructose-bisphosphate aldolase inhibition; inhibition, % at 1 µM; P9WQA3; purified M. tuberculosis FBA, fluorescence read-out; 360,000 compounds, 2.3% hits; in the data active = inhibition above about 27%;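 note: 0% = vehicle and 100% = reference inhibitor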
Target sequence (P9WQA3 whole entry, looked up): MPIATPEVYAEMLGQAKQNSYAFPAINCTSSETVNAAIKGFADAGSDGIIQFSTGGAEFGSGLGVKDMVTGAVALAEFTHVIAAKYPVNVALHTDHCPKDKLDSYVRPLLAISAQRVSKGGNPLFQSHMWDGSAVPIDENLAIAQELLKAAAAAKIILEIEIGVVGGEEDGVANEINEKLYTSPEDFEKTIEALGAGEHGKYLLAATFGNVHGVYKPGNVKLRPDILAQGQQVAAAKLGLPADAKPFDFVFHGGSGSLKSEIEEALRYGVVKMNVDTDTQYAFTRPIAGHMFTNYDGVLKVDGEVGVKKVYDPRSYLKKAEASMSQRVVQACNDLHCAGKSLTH
GDH-TPI inh: inhibits GDH-TPI coupling enzymes, artifact for Mtb FBA screen. GDH-TPI coupled enzyme counterscreen, NADH absorbance. inhibition, % at 4.8 µM. 360,000 compounds, 1.2% hits; in the data active = inhibition above about 30%;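 note: 0% = DMSO wells and 100% = wells lacking the enzyme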
Mtb betalactam: beta-lactam sensitization of Mtb H37Rv; inhibition, % at 25 µM; M. tuberculosis H37Rv growth with meropenem, percent inhibition; 330,000 compounds, 0.27% hits; call rule not given here;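 note: growth measured after seven days incubation then overnight dye step; 0% = bacteria only wells and 100% = bacteria with antibiotic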
Mtb UGM inh: Mtb UDP-galactopyranose mutase inhibition; P9WIQ1; purified UGM, fluorescence polarization probe displacement; inhibition, % at 10 µM; 320,000 compounds, 0.06% hits; in the data active = inhibition above about 10%, passing the limit was not always enough; inconclusive = no clear call, values can overlap the other calls
* = called active by the depositor; i = inactive; ? = inconclusive; nt = not tested or not shown; + = active, no number. Most compounds without a hit are left out; they make up all but 3.2% or so of the library.

SMILES | Rv3671c inh | SSB-PriA inh | FBA Mtb inh | GDH-TPI inh | Mtb betalactam | Mtb UGM inh
O=C(c1ccc[nH]c1=O)N1CCc2nc3ccc(F)cn3c(=O)c2C1 | nt | 0 | nt | nt | nt | nt
COc1cc(C=C2C(=O)NC(=O)NC2=O)ccc1O | -10 | -8 | 1 | 32* | 4 | -3
COC(=O)c1c(N)sc(C(C)=O)c1C | 7 | -2 | 1 | 44* | 0 | -1
COc1ccc(-c2cc3ccc(OC(C)C(=O)O)cc3oc2=O)cc1 (centres undefined) | nt | -6 | + | 16 | -1 | 1
CNC(=O)c1cccn(Cc2cc(C(F)(F)F)cc(C(F)(F)F)c2)c1=O | 11 | -9 | 16 | 15 | 4 | 0
CC(=O)c1ccc(N2CCN(C(=O)c3nnn(-c4ccc(F)cc4)c3C)CC2)cc1 | nt | -14 | nt | nt | nt | nt
O=S(=O)(c1cccnc1)N1CC(Oc2nc3ccccc3s2)C1 | nt | -6 | nt | nt | nt | nt
CCc1ccc2[nH]c(=O)c(C3C(C#N)=C(N)Oc4c3ccc3cccnc43)cc2c1 (centres undefined) | -3 | 17 | 2 | 25 | 10 | 0
N#Cc1nc(Cc2ccccc2)oc1NCc1ccccc1Cl | -11 | 40* | 0 | 1 | -8 | 4
COCCCNC(=O)c1cn(CC(C)C)c(=O)c2c1c1ccccc1n2C | -2 | -7 | 19 | 18 | -1 | -1
COc1ccc(-c2nnc(N(C)C(=O)c3ccno3)s2)cc1 | -9 | -13 | 5 | 2 | -11 | 0
CN(C)CCOc1ccc2c(c1)C(=O)C(=Cc1ncc([N+](=O)[O-])n1C)C2 | nt | nt | 3 | 32* | nt | nt
O=C(CCS(=O)(=O)c1ccc(F)cc1)Nc1nc(-c2ccccn2)cs1 | -4 | 43* | 2 | -1 | 91 | 3
Cc1nc(NC(=O)CN(C)c2nc3ccccc3s2)sc1C(=O)N(C)C | nt | -5 | nt | nt | nt | nt
COc1ccc(S(=O)(=O)N2CCCCCC2)cc1C(=O)Nc1cc(C)ccn1 | -12 | -9 | 3 | 5 | 10 | -2
O=C(NCCCN1CCN(c2ccccc2)CC1)c1cccc(Cl)c1 | nt | 10 | nt | nt | nt | nt
Cc1ccccc1N=CC1=C(O)c2ccccc2C1=O | -1 | 10 | -4 | 46* | 8 | -4
Cc1ccsc1C=Nn1c(-c2ccccn2)n[nH]c1=S | nt | 88* | nt | nt | nt | nt
COC(=O)c1ccc(N2CCc3ccccc32)c([N+](=O)[O-])c1 | 7 | 52* | -4 | 14 | 1 | 3
COc1ccccc1/C=C/C=N/n1c(-c2n[nH]c3c2CCC3)n[nH]c1=S | -5 | nt | 6 | 33* | -12 | -3
Cc1c(C)c2c(OCC(=O)N[C@@H](C)C(=O)O)cc3c(c2oc1=O)CCC(C)(C)O3 | -7 | 11 | + | 6 | -7 | -2
COc1ccc(OC)c(C=NNC(=O)CCc2n[nH]c(=O)[nH]c2=O)c1 | nt | -10 | nt | nt | nt | nt
CCCCCOC(=O)c1c(N)n(CCOC)c2nc3ccccc3nc12 | -90 | -31 | + | 23 | 5 | 2
CC(=O)N1CCN(c2ccnc3c2c(=O)n(CC(=O)N2CCOCC2)c(=O)n3C)CC1 | nt | -3 | nt | nt | nt | nt
O=C(N/N=C/C=C/c1ccccc1)c1cccnc1 | -3 | i | 1 | 25 | -6 | 3
SMILES | Rv3671c inh | SSB-PriA inh | FBA Mtb inh | GDH-TPI inh | Mtb betalactam | Mtb UGM inh
Cc1cc(Br)ccc1Nc1nc(N)nc(N)c1N=O | nt | 10 | 5 | 32* | nt | nt
CC(=O)/C(N=Nc1ccc(-n2ccc(C(F)(F)F)n2)cc1)=C(\C)O | 13 | nt | -1 | 35* | 9 | 1
COc1cccc(NC(=O)N2CCCC2C(=O)Nc2ccc3c(c2)OCO3)c1 (centres undefined) | 1 | 17 | 3 | 5 | 1 | 1
Cc1oc(-c2ccc(Cl)cc2)cc1C(=O)C(C#N)=CNc1cccc(OC(F)(F)F)c1 | nt | -7 | nt | nt | nt | nt
CC1Oc2ccccc2C=C1/C=N/Nc1ccc(C(=O)O)cc1 (centres undefined) | 16 | i | 3 | 34* | 5 | 5
CC(C)n1c(O)c(N=NC(=O)CNC(=O)CCc2ccccc2)c2ccccc21 | -45 | 0 | -2 | 31* | -9 | -2
O=[N+]([O-])c1ccc(NN=C2CCCCC2c2ccccn2)cc1 (centres undefined) | nt | 9 | nt | nt | nt | nt
Cc1cccnc1NC(=S)Nc1ncccc1C | -7 | 5 | 8 | 12 | -4 | 0
CCOC(=O)c1cn[nH]c1S(=O)(=O)NCc1cccc(OC)c1 | nt | -3 | nt | nt | nt | nt
COc1ccc(NC(=O)CSc2ccc(-c3ccccn3)nn2)cc1 | nt | 42 | nt | nt | nt | nt
COc1ccc(NC(=O)CSc2nc3nc(-c4cccs4)cc(C(F)(F)F)c3c(=O)[nH]2)c(OC)c1 | -7 | -7 | 19 | 9 | 35 | -2
CCOc1cc2[nH]c(=S)n(CCOC)c(=O)c2cc1OCC | 3 | -1 | 1 | 33* | 3 | -3
CCn1c(N)c(C(=O)N2CCOCC2)sc1=S | -5 | -8 | 4 | 31* | 3 | 1
N/C(=N\N=C/c1ccc(-c2ccc(O)c(C(=O)O)c2)o1)N[N+](=O)[O-] | -1 | nt | 4 | 58* | 0 | 0
COc1ccc(-c2c(C)c3ccc(O)cc3oc2=O)cc1 | 2 | -9 | + | 23 | 8 | 0
CCCc1sc(NN=Cc2ccccn2)nc1-c1ccc(F)cc1 | nt | 41* | nt | nt | nt | nt
O=C(c1ccccc1)c1cnc(Nc2ccccc2Cl)s1 | -3 | -22 | 1 | 31* | 3 | 3
CCOC(=O)CNC(=O)N(C)[C@H]1C[C@H]2c3[nH]c4ccccc4c3CCN2C(=O)[C@H]1[C@H](C)O | nt | nt | 15 | nt | nt | nt
Cc1ccsc1C(=O)N/N=C/c1ccc2c(c1)OCO2 | -6 | nt | -2 | 36* | 1 | 0
COc1ccc(-c2ccc(C(=O)NCC3CCOCC3)c3occc23)c(C)c1 | nt | nt | 132* | -4 | nt | nt
CCc1nnc(SCC(=O)Nc2nccs2)n1-n1cccc1 | nt | 0 | nt | nt | nt | nt
COc1ccc(C2Nc3ccccc3C(=O)N2NS(=O)(=O)c2ccccc2)cc1 (centres undefined) | -11 | 0 | 13 | 9 | -6 | 5
Cc1nc(C(=O)NCCO)cc2c1[nH]c1ccccc12 | nt | -2 | 16 | 4 | -1 | -2
CCCCCC(=O)C(=O)c1ccc(O)cc1O | 8 | -10 | 10 | 46* | 8 | 2
Cc1c(NC(=S)N/N=C/C=C/c2ccc([N+](=O)[O-])cc2)c(=O)n(-c2ccccc2)n1C | 10 | nt | 4 | 32* | 4 | -5
O=C1CCC(=O)N1CC(=O)N1CCCSCC1CN1CCCC1 (centres undefined) | nt | 7 | nt | nt | nt | nt
O=C(Nc1nc(-c2ccncc2)cs1)c1ccco1 | -9 | -13 | 1 | 12 | 6 | 2
CCOC(=O)c1cc(NC(=O)c2ccccc2)c(=O)oc1-c1ccccc1 | -9 | -5 | 2 | 33* | 11 | 1

Screening results: PubChem, several laboratories
